Compound activity as filed in PubChem.
Shown are actives, neighbours in structure and some others; about 7.5% of the full set was active somewhere.
FMDV antiviral – blocks foot and mouth disease virus. AID 1159524. Potency, µM (doses to about 57.9 µM), for the others: top-dose activity change, negative = inhibition, most hits filed as inhibitors. hit rate 1.2% among 410,000. FMDV antiviral cell-based qHTS; calls by dose curve; tested in HEK293T cells; note: read-out not given here; potency is the fitted concentration of half-maximal effect; nearly all actives have a fitted effect of over 45% in size
VACV Venus inh – vaccinia inhibition (Venus reporter) | AID 720580 | Potency, µM (highest dose often 36.5 µM), for the others: top-dose activity change, negative = inhibition, usual class: inhibitors | Vaccinia virus Venus reporter expression, fluorescence | hit rate 0.46% among 330,000; calls by dose curve; tested in A549 cells; note: potency is the fitted concentration of half-maximal effect; nearly all actives have a fitted effect of over 30% in size
HCMV inh – inhibitors of human cytomegalovirus | HFF cells, HCMV-luciferase reporter, 72 h; active compounds read low | activity change, negative = inhibition, % at 57.5 µM | AID 1259415 | hit rate 4.5% among 410,000; in the data active = activity change below about -60%; inconclusive = no clear call, values can overlap the other calls; inactive = above about -39%
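Human foreskin fibroblasts infected with luciferase-reporter HCMV at MOI 1 PFU/cell, compounds at two doses. Luciferase measured 72 h post infection; normalized to buffer-only basal and Salinomycin (10uM) controls.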
VACV mCherry inh – inhibitors of vaccinia virus infection (mCherry reporter signal); Potency, µM (titrated, usually from 36.5 µM), inactives show at the highest dose activity change, negative = inhibition, most hits filed as inhibitors; hit rate 0.63% among 310,000; Vaccinia virus mCherry reporter infection, fluorescence; AID 720579; calls by dose curve; tested in A549 cells; note: potency is the fitted concentration of half-maximal effect; nearly all actives have a fitted effect of over 35% in size
HCV inhibitor – HCV inhibition; Huh7.5.1 HCVcc-Cre infection, luciferase reporter, 44 h; Potency, µM (titrated, usually from 41.8 µM), for the others: top-dose activity change, negative = inhibition, usual class: inhibitors; hit rate 3.4% among 340,000; AID 651820; note: potency is the fitted concentration of half-maximal effect
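Infectious HCV cell culture screen: compound-treated cells (1,000/well, pre-plated 4 h) are infected with HCVcc-Cre at roughly 0.5 moi and grown 44 h. Infection is quantified by luciferase signal after 15 min substrate incubation at room temperature.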
FBPA Giardia inh – inhibitors of Giardia lamblia fructose-1,6-bisphosphate aldolase; A8B2U2; hit rate 0.71% among 290,000; purified Giardia FBPA; Potency, µM (doses to about 59.6 µM), for inactives: at the highest dose activity, negative = inhibition, actives largely listed as inhibitors; note: potency is the fitted concentration of half-maximal effect; nearly all actives have a fitted effect of over 55% in size
Target sequence (A8B2U2 whole entry, looked up): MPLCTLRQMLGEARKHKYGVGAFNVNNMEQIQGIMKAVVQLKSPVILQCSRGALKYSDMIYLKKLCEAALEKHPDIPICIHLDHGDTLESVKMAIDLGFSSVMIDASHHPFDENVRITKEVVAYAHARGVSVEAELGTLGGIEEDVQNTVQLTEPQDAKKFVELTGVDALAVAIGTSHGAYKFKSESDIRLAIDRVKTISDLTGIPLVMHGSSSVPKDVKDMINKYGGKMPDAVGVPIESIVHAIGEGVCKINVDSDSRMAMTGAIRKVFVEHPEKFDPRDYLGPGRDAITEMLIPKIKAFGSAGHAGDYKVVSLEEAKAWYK
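Giardia FBPA (40 nM reagent) was preincubated 10 min at RT with compound (up to 57.5 uM final), then substrate plus GAPDH/TPI/NAD/arsenate coupling system with diaphorase/resazurin was added; resorufin fluorescence (525/598 nm) was read after 20 min.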
Numbers without * were called inactive; i = inactive; ? = inconclusive; . = no result shown; ! = a repeat was not active; [ ] = dose if it differs, or a comment. Unless noted, calls come from the whole dose curve; as a rule, active = well fitted curve in the direction sought with a large enough effect; inconclusive = small, poorly fitted or top-dose-only effect, or another doubt; inactive = no such curve, though single readings can be large; an effect the other way counts as inactive or inconclusive. % is set by controls: 0 for no effect and ±100 for the full control effect.

SMILES	FMDV antiviral	VACV Venus inh	HCMV inh	VACV mCherry inh	HCV inhibitor	FBPA Giardia inh
O=[N+]([O-])c1ccc(Nc2ccccc2)c2nonc12	?	-24.9%	?	-29.4%	-20.4%	0.6%
COc1ccc(/C(N)=N/OC(=O)c2cccc([N+](=O)[O-])c2C)cc1	3.6%	0.2%	92.6	-4.3%	?	-1.6%
O=C(NNC(=O)c1ccncc1)Nc1cccc(C(F)(F)F)c1	26.8%	.	-25.4	.	16.6%	.
Cc1cc(=O)n2c3ccccc3n(CC(O)CN3CCN(Cc4ccccc4)CC3)c2c1C#N (stereo not drawn)	-25.6%	.	-67.9*	.	?	-1.0%
CN(C(=S)NC(=O)Cc1ccccc1)c1ccccc1	44.1%	-9.3%	-66.6*	-2.6%	9.7%	-19.2%
Cc1cccc(Oc2nc(-c3ccncc3)nc3ccccc23)c1	-14.3%	2.0%[7.34 µM]	35.9	i[7.34 µM]	7.08µM*	1.5%
COc1ccc(C(=O)Nn2c(SCC(=O)NCC3CCCO3)nc3ccccc3c2=O)cc1 (stereo not drawn)	11.2µM*	.	?	.	-8.9%	15.6%
O=C(O)c1cccc(N/N=C/c2ccc(OC(F)(F)F)cc2)c1	25.1µM*	-17.3%	47.4	?	14.8%	8.6%
CC(C)N1CCc2c(sc(NC(=O)C3CCCCC3)c2C(N)=O)C1	?	12.6µM*	-79.1*	?	?	?
NC(=O)CC(NC(=O)Cc1cccc2ccccc12)c1ccc(NCc2ccc(F)cc2)c([N+](=O)[O-])c1 (stereo not drawn)	-20.5%	?	-4.7	-22.0%	-12.1%	1.8%
Cc1cccc(C)c1NC(=O)C1N=Cc2ccccc2N=C1c1cccc(Br)c1 (stereo not drawn)	.	.	35.3	.	.	.
Cc1csc2c(N3CCN(C(=O)Nc4ccccc4)CC3)ncnc12	22.4µM*	?	?	-24.3%	?	-7.0%
CC(=O)N1CCc2c(sc(NC(=O)c3ccc4c(c3)OCCO4)c2C#N)C1	21.4%	-14.8%	39.8	?	2.82µM*	-26.6%
CCN(CCCNC(=O)c1cc2cc3ccc(OC)cc3nc2s1)c1ccccc1	12.1%	?	-77.5*	-24.1%	.	.
O=C(O)CSc1ncnc2sc(-c3ccccc3)cc12	30.9%	-8.7%	17.8	-6.8%	29.2%	?
Cc1cccc(N2CCN(c3ncnc4c3nc3n4CCCCC3)CC2)c1C	-13.7%	-10.9%	-27.5	-13.2%	.	.
Cn1cccc1/C=N\NC(=O)Cc1ccc(Br)c2ccccc12	?	.	-79.9*	.	10µM*	-0.2%
COc1cccc(C(=O)Nc2ccc(N3CCN(Cc4ccccc4)CC3)cc2)c1	?	-18.6%	?	-28.4%	?	-0.9%
CCCn1c(C(C)NC(=O)c2ccccc2)n[nH]c1=S (stereo not drawn)	-13.5%	0.9%	-11.2	i	21.8%	19.4%
COC(=O)c1cc(OC)c(OC)cc1NC(=O)Nc1ccc(OC)cc1	-3.2%	-25.6%	-16.8	.	5.5%	-0.2%
CCN(c1ccccc1)S(=O)(=O)c1ccc(Cl)c(NC(=O)CN(C)Cc2cccc(F)c2)c1	-20.0%	-16.5%	?	-24.3%	8.91µM*	.
O=C(CC1CCCCC1)c1c(O)c2ccccc2oc1=O	7.7%	.	-68.1*	.	-0.4%	12.7%
CCCCN(C)CCCNC(=O)c1cn(CC)c2ccc(S(=O)(=O)N3CCc4ccccc4C3)cc2c1=O	-16.9%	-10.8%	-67.6*!	-9.8%	?	9.7%
c1ccc(CSc2ncnc3ccccc23)cc1	6.9%	-12.3%	-30.7	i	?	1.6%
C[C@@H]1CN(Cc2ccc3c(c2)CN(Cc2cccc4c2OCO4)CCO3)C[C@H](C)O1	-3.9%	-0.2%	.	-13.5%	.	.
SMILES	FMDV antiviral	VACV Venus inh	HCMV inh	VACV mCherry inh	HCV inhibitor	FBPA Giardia inh
Fc1ccc(N2CCN(c3ncnc4c3nc3n4CCCCC3)CC2)cc1	25.1µM*	?	-24.2	?	.	.
COCCNC(=O)c1cc2c(=O)[nH]c3ccccc3c2s1	-1.6%	-0.8%	30.6	-10.6%	3.3%	-5.9%
Cc1nn(Cc2ccccc2)c(Cl)c1C(=O)NCc1ccco1	-5.1%	4.4%	21.3	-3.7%	-11.6%	3.8%
COc1ccc(OC)c2c1sc(=NC(=O)C1CC1)n2C	-24.7%	.	-5.1	.	14.1µM*	1.1%
O=C(Nc1ccc(F)cc1)c1oc2ccccc2c1NC(=O)C1CC1	-27.3%	-10.4%[7.34 µM]	-60.0*	-7.0%[7.34 µM]	-5.6%	.
Cc1ccccc1C(=O)N1CCC1(C)C(=O)NC(C)C (stereo not drawn)	-8.4%	8.6%	0.9	i	.	.
O=c1cc(-c2ccccc2Cl)oc2c([N+](=O)[O-])c(O)cc(O)c12	-11.6%	?	-72.1*	i	4.9%[8.37 µM]	?
C=CCC(C#N)(c1ccc(OC)c(OC)c1)c1cnccn1 (stereo not drawn)	-10.4%	0.5%	-64.9*	i	-0.7%	.
O=C(Cc1c(F)cccc1Cl)N/N=C/c1cccs1	45.6%	-23.1%	-74.8*	-1.5%	5.4%[8.37 µM]	-24.6%
O=C1C=C(c2ccc3c(c2)OCO3)C[C@@H](c2ccc3c(c2)OCO3)C1	1.3%	-20.1%	2.0	i	?	.
Cc1ccc(NC(=O)Nc2nnc(CSCCOc3ccc(Cl)cc3)s2)cc1	0.0%	-14.8%	-35.3	i	9.6%	3.3%
COc1ccc(CCNC(=O)c2ccccc2NC(=O)C2=C(C)OCCS2)c(OC)c1	-3.7%	17.9%[7.34 µM]	-6.9	7.4%[7.34 µM]	10µM*	-18.5%
O=C(Nc1cccc(S(=O)(=O)N2CCCC2)c1)C1CCCN1C(=O)c1cccs1 (stereo not drawn)	-1.3%	.	-35.8	.	?	0.0%
Cc1ccc(C(=O)Nc2nc3ccccc3[nH]2)cc1	11.2µM*	?	-84.4*	i	1.9%	-15.3%
C=CCOn1c(=O)c(-c2ccc(F)cc2)[n+]([O-])c2ccccc21	-3.1%	.	-31.3	.	9.3%	8.9%
CN(C(=S)Nc1ccc(Oc2ccccc2)cc1)c1ccc(O)cc1	?	-15.5%	-28.1	-2.3%	?	1.41µM*
C=CCn1c(COc2cccc(C)c2C)nnc1SCC(=O)N1CCN(c2ccccc2)CC1	17.8µM*	?	?	?	?	-1.1%
Cc1cc(C)cc(Nc2ncnc3c2nc2n3CCCC2)c1	8.0%	-23.4%	?	-8.5%	.	.
Cc1cc(NC(=O)c2cccc(S(=O)(=O)N3CCCC3)c2)no1	12.4%	-13.2%	3.8	-12.4%	11.5%	9.9%
CC1(c2nnc(-c3ccccc3)o2)CC(c2ccc(Cl)cc2)=NO1 (stereo not drawn)	-6.0%	-9.6%	1.6	-11.6%	-7.2%	0.6%
Clc1cccc(OCCN2CCN(CCOc3cccc(Cl)c3)CC2)c1	?	-22.2%	-96.1*	-9.1%	?	-20.4%
CCCCNc1c(-c2ccc(OC)c(Sc3ccc(OC)cc3)c2)nc2ccccn12	-27.4%	?	.	?	10µM*	.
